# Screening data deposited in PubChem by several laboratories.
# CR mimetic SO: lowers age-related superoxide in aged yeast cells; AID 2690; hit rate 0.18% among 330,000; superoxide response (% of plate mean), % at 10 µM; S. cerevisiae aged cells, superoxide DHE fluorescence; stronger effect = lower value;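 active = superoxide response under a set limit, about three screen SD below normal, cut at about 65% in these data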;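 also: yeast aged for seven days with compound at 30 °C before DHE staining; 100% = average MFI of all compound-treated wells on the plate with controls excluded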
# V-ATPase pHluor: regulators of yeast V-ATPase proton transport. S. cerevisiae, pHLuorin cytosolic pH fluorescence. response, % at 10 µM. hit rate 0.37% among 350,000; in the data active = response mostly above about 7.3%, no sharp cut-off; inactive = mostly below about 5.4%; also: actives read high
# H9c2 protect: myocardial damage modulation in H9c2 cells; AID 588492; protection from H2O2 cell death, % at 20 µM; hit rate 0.63% among 360,000; H9c2 cardiomyocytes, H2O2 injury protection, ATPLite, 2 h;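 active = compounds giving at least 50% protection of heart cells from peroxide-induced death in the single-dose screen, raw or plate-pattern-corrected value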;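 also: 0% = DMSO wells with peroxide and 100% = DMSO wells without peroxide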
# HSV augment: HSV replication enhancement | hit rate 0.005% among 220,000 | maximum fold increase | AID 1956 | HSV replication augmentation in cells, fold increase; in the data active = maximum fold increase above about 1.5; tested in PC3 cells
# MIN6 prolif-1: inducers of beta-cell replication in MIN6 cells | AID 2380 | MIN6 cells proliferation, ATPlite luminescence, 48 h; cells starved in 0.2% serum; 100% = growth in 10% serum | hit rate 0.29% among 330,000 | proliferation, % at 10 µM;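 active = compounds whose signal lies at least 3.5 SD above the mean of all wells on their plate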;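 also: 0% = DMSO-treated cells in low-serum medium and 100% = 10% serum control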
# p-CIP stab down: p/CIP protein destabilization; hit rate 0.01% among 290,000; F442A p/CIP-EGFP cells, EGFP fluorescence, 16 h; decrease of EGFP signal, % at 10 µM; Q05BA5;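 active = EGFP signal decrease of at least 30% at 10 µM or well 3 SD below plate mean, unless failing retest; inactive = the rest, including hits failing retest or dose response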
# Target sequence (Q05BA5 1-1403): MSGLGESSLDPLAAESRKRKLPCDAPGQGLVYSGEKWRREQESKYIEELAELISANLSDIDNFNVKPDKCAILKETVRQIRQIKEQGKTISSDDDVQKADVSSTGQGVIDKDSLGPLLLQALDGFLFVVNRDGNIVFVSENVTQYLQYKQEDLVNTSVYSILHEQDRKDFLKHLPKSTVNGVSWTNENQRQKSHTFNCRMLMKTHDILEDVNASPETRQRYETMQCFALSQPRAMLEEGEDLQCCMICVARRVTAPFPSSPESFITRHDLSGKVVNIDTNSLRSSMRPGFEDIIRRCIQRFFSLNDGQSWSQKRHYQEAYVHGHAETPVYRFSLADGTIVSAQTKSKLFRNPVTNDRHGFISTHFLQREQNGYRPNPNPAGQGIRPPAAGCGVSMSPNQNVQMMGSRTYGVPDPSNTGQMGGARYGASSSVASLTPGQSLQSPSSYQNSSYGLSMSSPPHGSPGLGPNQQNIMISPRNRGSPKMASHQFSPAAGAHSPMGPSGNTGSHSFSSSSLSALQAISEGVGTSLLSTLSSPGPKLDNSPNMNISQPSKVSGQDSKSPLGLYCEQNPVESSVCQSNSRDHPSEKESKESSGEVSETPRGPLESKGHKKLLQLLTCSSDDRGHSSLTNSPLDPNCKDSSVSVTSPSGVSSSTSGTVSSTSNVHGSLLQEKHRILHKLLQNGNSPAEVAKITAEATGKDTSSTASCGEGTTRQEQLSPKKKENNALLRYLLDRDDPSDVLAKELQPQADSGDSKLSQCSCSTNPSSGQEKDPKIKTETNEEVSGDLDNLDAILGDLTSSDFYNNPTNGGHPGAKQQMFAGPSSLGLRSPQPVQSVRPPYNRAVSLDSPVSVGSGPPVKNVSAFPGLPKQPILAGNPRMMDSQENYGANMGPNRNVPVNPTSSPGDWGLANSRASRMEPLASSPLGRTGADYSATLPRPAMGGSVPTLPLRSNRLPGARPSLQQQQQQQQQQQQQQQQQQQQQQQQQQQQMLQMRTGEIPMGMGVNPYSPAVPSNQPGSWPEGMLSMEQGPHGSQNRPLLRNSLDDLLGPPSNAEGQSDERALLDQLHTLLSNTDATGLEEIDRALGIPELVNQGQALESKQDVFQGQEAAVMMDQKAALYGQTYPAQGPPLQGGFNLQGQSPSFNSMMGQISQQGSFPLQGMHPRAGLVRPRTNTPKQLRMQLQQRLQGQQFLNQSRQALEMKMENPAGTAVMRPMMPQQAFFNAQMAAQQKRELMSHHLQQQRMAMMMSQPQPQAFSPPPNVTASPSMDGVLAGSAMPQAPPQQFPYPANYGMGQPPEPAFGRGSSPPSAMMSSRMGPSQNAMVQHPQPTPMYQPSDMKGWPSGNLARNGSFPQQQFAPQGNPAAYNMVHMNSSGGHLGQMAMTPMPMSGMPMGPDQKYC
# MIN6 prolif-2: MIN6 beta-cell replication induction, confirmed; shares compounds with MIN6 prolif-1; MIN6 beta-cell proliferation, ATPlite luminescence, 48 h; cells kept in 0.2% serum; scaled between 0.2% and 10% serum; proliferation increase, % at 50 µM; 920 tested, under 10 active; AID 463095;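 active = proliferation increase above 40% at any of the four tested concentrations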
# An asterisk follows results filed as active; i = inactive; . = no result shown. Compounds with a hit are over-represented: about 1.4% of the library has one in this group of screens.
SMILES,CR mimetic SO,V-ATPase pHluor,H9c2 protect,HSV augment,MIN6 prolif-1,p-CIP stab down,MIN6 prolif-2
CCOC(=O)c1c(C)[nH]c(C)c1C(=O)COC(=O)c1cccc(S(=O)(=O)NC)c1,106,1,2,i,11*,-6,0
O=C(Nc1ccccc1N1CCOCC1)c1cc(-c2ccco2)nc2ccccc12,96,-8,8,i,-2,-15,.
Cc1csc(=O)n1CC(=O)OCC(=O)Nc1ccc(F)c(F)c1F,.,2,6,.,.,.,.
C[C@@H](O)C1NC(=O)[C@H](CCCCN)NC(=O)c2cc([N+](=O)[O-])cc(F)c2NCCCC[C@@H](C(N)=O)NC1=O (some centres not stated),105,-3,12,i,9.7*,-1,-3
CSc1sc(C(=O)N2CCCCC2)c(-c2cccs2)c1C#N,104,2,-3,i,6.9*,-3,-4
Cc1ccccc1N(C(=O)c1snc(C(N)=O)c1N)C(C(=O)NCC1CCCO1)c1ccc(N(C)C)cc1 (configuration not stated),88,-1,14,.,0,-9,.
CCOC(=O)c1c(NC(=O)C(C)N2CCN(S(=O)(=O)c3cccs3)CC2)sc2c1CCC(C)C2 (configuration not stated),105,1,8,i,5.5*,-2,-1
O=C1C2C3C=CC(C2C(=O)N1CCO)C1C(=O)N(CCO)C(=O)C31 (configuration not stated),101,0,2,.,2,-4,.
O=C(N/N=C/c1cc([N+](=O)[O-])cc([N+](=O)[O-])c1O)/C(=C\c1cccs1)NC(=O)c1ccccc1,104,-1,-2,i,0.0*,1,-4
COc1cccc(-c2nnc3n2N=C(c2cc(OC)ccc2OC)CS3)c1,102,5,10,i,8.0*,-9,-4
C=CCn1c(N2CCN(c3ccc(OC)cc3)CC2)nc2c1c(=O)n(C)c(=O)n2C,100,0,-9,i,8.3*,9,-3
CCc1nc2ccccc2c(C(=O)Nc2cc(C)ccc2C)c1C,97,-3,1,.,5.8*,-1,-2
CCOc1ncccc1C(=O)NNC(=O)c1ccc(NS(=O)(=O)c2cccs2)cc1,102,3,-6,.,-3,.,.
CCc1ccc(NC(=O)C(C)OC(=O)Cn2[nH]c(=O)c3ccccc3c2=O)cc1 (configuration not stated),.,-3,25,.,.,.,.
Cc1nnc2ccc(-c3ccc(NC(=O)c4ccc(Cl)nc4)cc3)nn12,103,.,.,i,8.5*,-6,-1
O=C(c1ccoc1)N1CCN(c2cc(-c3ccccc3)nc3cc(-c4ccccc4)nn23)CC1,.,2,-9,.,.,.,.
COc1ccc(N2CCN(C(=O)c3ccc(Cl)c(S(=O)(=O)N4CCCC4)c3)CC2)cc1,112,0,-5,i,-1,2,.
O=S(=O)(c1cc(F)ccc1F)N1CCC2(CC1)OCCN2S(=O)(=O)c1cccs1,98,0,-2,.,6,.,.
CC(C)CC(c1nnnn1C(C)C)N1CCN(c2ccccc2)CC1 (configuration not stated),87,0,2,i,7.3*,-11,-2
CCN(CCn1cccn1)Cc1nc(-c2ccc(OC)cc2)no1,92,1,-9,i,7.2*,-12,-2
O=C(CNC(=O)C12CC3CC(CC(C3)C1)C2)N1CCN(S(=O)(=O)/C=C/c2ccccc2)CC1,96,-1,-13,i,0,-7,.
CCN(c1ccccc1)S(=O)(=O)c1ccc2c(c1)N(C(C)=O)CCS2,85,5,-1,.,-2,1,.
O=C(NNC(=O)C1CC(c2cccnc2)=NO1)Nc1cccc(F)c1 (configuration not stated),102,3,0,.,5.6*,4,1
Cc1ccc(CC2(c3ccccc3)NC(=O)NC2=O)cc1 (configuration not stated),.,15*,2,.,.,.,.
CCc1c(C)c(C#N)c2nc3ccccc3n2c1N(C)C,90,8,1,i,6.0*,15,-2
SMILES,CR mimetic SO,V-ATPase pHluor,H9c2 protect,HSV augment,MIN6 prolif-1,p-CIP stab down,MIN6 prolif-2
O=C1/C(=C/c2cccnc2)CC/C1=C\c1cccnc1,118,6,-3,i,-4,-10,.
CNc1ncnc2c1ncn2[C@H]1CN(CCN2CCOCC2)C[C@@H](CO)O1,.,.,4,.,.,.,.
CN(c1ccccc1)c1nc(N)c([N+](=O)[O-])c(Nc2ccccc2)n1,100,-2,-6,.,-2,-12,.
O=C(COc1ccccc1)NC1C(=O)N2C(C(=O)O)=C(Cl)CSC12 (configuration not stated),78,-2,8,.,10*,-10,-1
CC(C)n1cnc2c(N(C)c3cccc(Cl)c3)nc(N(CCO)CCO)nc21,104,2,7,i,17*,-8,0
CCCn1cnc2scc(-c3ccc(C)cc3)c2c1=O,76,4,-2,i,14*,-2,-2
COCCC(=O)N1CCC(Oc2ccc(C(=O)N(C)C3CCCCC3)cc2)CC1,93,0,-6,.,6.6*,9,-3
N#Cc1ccc(OCC(=O)N2CCCC2=O)cc1,125,1,-1,.,0,.,.
CC(C)CC(C(=O)NC1CCCCC1)N(Cc1cccs1)C(=O)c1snc(C(N)=O)c1N (configuration not stated),91,3,51*,i,7.1*,-6,-6
CCC1(c2ccccc2)NC(=O)N(CC(=O)NCc2ccc(OC)cc2)C1=O (configuration not stated),89,-1,1,.,0,-1,.
Cc1[nH]c2ccccc2c1N=Nc1ccc(F)cc1,94,-1,-34,i,-7,8,.
CCOc1cc(-c2nc(-c3cc(OC)c(OC)c(OC)c3)no2)cc(OCC)c1OCC,104,.,.,i,6.5*,.,3
CCN(C(=O)Cn1c(=O)oc2ccccc21)c1ccc(C)c(C)c1,95,0,0,.,2,-12,.
Cn1c(=O)c2ncn(CC(=O)Nc3cccc(-c4nc5ccccc5s4)c3)c2n(C)c1=O,116,0,-4,i,-5,-10,.
COC1=CC(=O)OC12CCCCC2,93,1,-3,i,8.2*,-1,1
CCOc1ccccc1NC(=O)N1CCC(NC(=O)c2ccccc2C)CC1,88,0,5,i,7.8*,-9,2
O=C(N/N=C/c1cn(-c2ccccc2)nc1-c1ccc(F)cc1)c1ccc(Br)o1,104,-1,-10,i,-8,-8,.
Cc1nnsc1C(=O)Nc1ccc(Cl)cc1,108,-2,-6,i,0,-3,.
CN(CC(=O)NC1CCCCCC1)S(=O)(=O)c1ccc(F)cc1,98,-2,-2,.,-3,-8,.
COC(=O)c1cnc(N2CCOCC2)nc1C(F)(F)F,105,-1,4,i,6.3*,-3,0
CCOc1ccccc1NC(=O)Cn1[nH]c(=O)c2ccccc2c1=O,113,2,12,i,-4,11,.
Cc1ccc(CN2CCN(/N=C/c3sccc3C)CC2)c(C)c1,105,-2,-6,i,0,-16,.
